Coupling enz: coupling enzyme interference in Giardia aldolase counter-screen; coupling enzyme system counterscreen, AmpLite Red fluorescence; activity change, negative = inhibition, % at 58.2 µM, hits read low; 290,000 tested, 0.67% active; in the data active = activity change below about -30%
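Coupling enzymes only (glyceraldehyde-3-phosphate) + compound, at 57.5 uM final, 10 min RT; add substrate/coupling/AmpLite Red mix, 20 min RT; fluorescence ex 525/em 598 nm. Actives flag coupling-system interference.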
TrxR1 inh: rat TrxR1 inhibition; O89049; recombinant rTrxR1, NADPH fluorescence consumption, selenite substrate; Potency, µM (series often up to 114 µM), inactives show at the highest dose activity change, negative = inhibition, most hits filed as inhibitors; 390,000 tested, 1% active; AID 588453; also: potency is read from the fitted curve at half-maximal effect; nearly all actives have a fitted effect of over 65% in size
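Rat TrxR1 (90 nM in the dispensed reagent) was pre-reduced with 400 uM NADPH for 5 min at room temperature, then incubated with compound for 15 min. After 400 uM selenite was added, NADPH fluorescence (Ex 340/Em 450 nm) was followed for 8 min.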
GALK inhibitor: galactokinase (human) inhibition; Purified GALK, Kinase-Glo residual ATP luminescence; P51570; 270,000 tested, 0.007% active; Potency, µM (top dose mostly 57.5 µM), for the others: top-dose activity change, negative = inhibition, most hits filed as inhibitors; also: potency is read from the fitted curve at half-maximal effect
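Galactose (100 uM) and ATP (35 uM) were turned over by 5 nM GALK for 1 h at RT. Kinase-Glo Plus then converted the remaining ATP into a luminescent signal.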
TrxR1 substrate: is turned over as a substrate by rat TrxR1. purified TrxR1 substrate turnover, NADPH consumption readout. 390,000 tested, 0.01% active. Potency, µM (series often up to 114 µM), for inactives: top-dose activity change, negative = substrate turnover. O89049; also: potency is read from the fitted curve at half-maximal effect; nearly all actives have a fitted effect of over 50% in size
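Rat TrxR1, dispensed at 90 nM, was prereduced with 400 uM NADPH (final) for 5 min at ~22 deg C, then incubated with compound 15 min before 400 uM selenite. A first-read NADPH fluorescence drop versus no-compound background flagged substrates.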
PI4K2A block: PI4K2A (human) kinase inhibition. purified PI4K2A, ADP-Glo luminescence, 1 h; active compounds read low. 420,000 tested, 0.13% active. activity change, negative = inhibition, % at 76.9 µM. Q9BTU6; in the data active = activity change below about -50%; inconclusive = mostly about -30% to -49%;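 also: -100% = wells without enzyme as full effect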
Target sequence (Q9BTU6 whole entry, looked up): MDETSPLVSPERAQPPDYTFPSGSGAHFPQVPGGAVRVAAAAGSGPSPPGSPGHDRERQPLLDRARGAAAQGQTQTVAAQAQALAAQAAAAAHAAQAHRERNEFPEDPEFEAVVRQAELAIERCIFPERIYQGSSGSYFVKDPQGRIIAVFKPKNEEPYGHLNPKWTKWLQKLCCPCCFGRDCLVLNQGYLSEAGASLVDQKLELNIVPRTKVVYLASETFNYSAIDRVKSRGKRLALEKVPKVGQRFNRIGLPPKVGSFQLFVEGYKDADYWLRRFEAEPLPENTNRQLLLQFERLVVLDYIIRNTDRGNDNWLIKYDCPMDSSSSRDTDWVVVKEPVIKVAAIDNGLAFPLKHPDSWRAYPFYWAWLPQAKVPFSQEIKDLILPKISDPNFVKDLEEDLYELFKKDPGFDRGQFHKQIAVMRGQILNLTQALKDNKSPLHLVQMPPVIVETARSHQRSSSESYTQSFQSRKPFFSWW
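In this quantitative HTS, ADP production by PI4K2A was quantified luminescently after 1 h at ambient temperature; 100 microM adenosine served as plate-quality control.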
Giardia killer: kills Giardia lamblia; Giardia lamblia trophozoite viability; activity change, % at 7.66 µM, hits read low; 340,000 tested, 0.15% active; AID 540267; in the data active = activity change below about -80%; inconclusive = between about -30% and that limit;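 also: parasites exposed to compound for two days anaerobically before the ATP read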
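Giardia lamblia trophozoites (100 cells/well) were incubated with compounds for 48 h at 37 deg C under anaerobic conditions. Viability was read as ATP content by one-step luminescence after 15-30 min at room temperature.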
An asterisk follows results filed as active; i = inactive; ? = inconclusive; · = not tested or not shown; ! = a repeat was not active; [ ] = another dose, or the depositor's remark. A selection: hits, their analogues and other compounds. The true share with any hit is near 1.5%. Unless noted, calls follow the shape of the dose curve; as a rule, active = well fitted curve in the direction sought with a large enough effect; inconclusive = small, poorly fitted or top-dose-only effect, or another doubt; inactive = no such curve, though single readings can be large; an effect the other way counts as inactive or inconclusive. Unless noted, % is scaled to controls: 0 for no effect and ±100 for the full control effect.

SMILES	Coupling enz	TrxR1 inh	GALK inhibitor	TrxR1 substrate	PI4K2A block	Giardia killer
CCCCc1nc2c(c3c1C[C@H](C)OC3)CN(S(=O)(=O)CCCC)CC2	-1	·	·	·	·	·
CCc1cc2ccc(C)cc2nc1SCC(=O)N1CCN(C(=O)c2ccco2)CC1	5	4µM*	0%	4%	0	-10
COc1ccc(C(=O)N(Cc2sccc2C)C2CCS(=O)(=O)C2)cc1Cl (centres undefined)	·	17%	·	0%	1	·
CC(=O)c1ccc(NCCC(=O)c2ccccc2)cc1	5	50µM*	3%	-9%	-2	2
O=C(c1ccc([N+](=O)[O-])o1)N1CCOCC1	2	-5%[57.1 µM]	0%	-3%[57.1 µM]	-3	?
O=C(Nc1ccc2nc3ccccc3nc2c1)c1ccc(Br)cc1	-39*	8%	0%	7%	-1	22
Cc1cc(Cl)ccc1NC(=O)c1cc2ccccn2n1	·	15%[57.1 µM]	·	-2%[57.1 µM]	-4	·
COC(=O)Cc1c(C)c2ccc3c(c2oc1=O)CN(Cc1ccccc1Cl)CO3	·	?	·	i	-1	·
COC(=O)C(C(C)=O)C1c2ccccc2C=C(C)N1C(=O)OC (centres undefined)	-2	·	·	·	·	·
CCN(c1ccccc1)S(=O)(=O)c1ccc(NC(=O)c2cc(=O)c3ccc(C)c(C)c3o2)cc1	·	-10%	·	0%	-6	·
Cc1ncnc2nc[nH]c12	·	23%	·	6%	·	·
Cc1c(C(=O)Oc2ccc(-c3cnc4ccccc4n3)cc2)cccc1[N+](=O)[O-]	4	5%	1%	-4%	6	7
COc1ccc(N2C(=O)[C@@H]3[C@H](C2=O)[C@H]2c4ccccc4C=CN2[C@@H]3C(=O)Nc2ccccc2)cc1	-27	-24%	-1%	-21%	-22	-5
Cc1cccc(C(=O)NC(=S)Nc2ccc(S(=O)(=O)N3CCN(C)CC3)cc2)c1	0	?	-3%	-4%	1	-21
Cc1ccc(S(=O)(=O)c2nc(C(C)(C)C)oc2N2CCOCC2)cc1	7	0.56µM*	1%	11%[57.1 µM]	2	8
O=C(Cn1cnc([N+](=O)[O-])c1)c1ccc(Cl)cc1	·	14%	·	0%	3	-29
COc1ccccc1/C=N/NC(=O)c1c(-c2ccccc2)noc1C	-34*	12%	0%	-5%	-2	3
Cc1ccc(/C=c2\s/c(=C(/C#N)C(=O)N3CCCC3)n(Cc3ccco3)c2=O)s1	-3	25µM*	0%	-15%	-12	-4
CN(C)c1ccc(/C=N/N(CCC(=O)NC(C)(C)C)C2=NS(=O)(=O)c3ccccc32)cc1	0	-2%	·	-8%	4	5
COc1ccc(NC(=O)c2ccc([N+](=O)[O-])o2)cc1	-3	?	-1%	-1%	-1	-95*
O=C(c1ccccc1)c1c[nH]cc1-c1ccccc1	2	19%	-1%	1%	7	12
Brc1ccc2[nH]ncc2c1	2	18%	-2%	9%	-3	-5
O=C1C(Cl)=C(N2CCCCC2)C(=O)C(Cl)=C1c1cnc(N2CCCCC2)s1	-46*	1.8µM*	-1%	-3%	-12	19
O=c1[nH]c2ccccc2nc1N1CCOCC1	4	-13%	3%	-10%	-1	17
NNC(=O)c1oc2nc(-c3ccco3)cc(-c3ccco3)c2c1N	-2	-9%[57.1 µM]	2%	8%[57.1 µM]	-57*	-23
SMILES	Coupling enz	TrxR1 inh	GALK inhibitor	TrxR1 substrate	PI4K2A block	Giardia killer
COC(=O)CCC(=O)OC1(C)C(=O)C2=COC(c3ccc(OC)cc3)=CC2=C(Br)C1=O (centres undefined)	1	14µM*	4%	-7%	?	-3
CCOC(=O)C1=C(C)NC(=O)CC1c1cc2c(cc1[N+](=O)[O-])OCO2 (centres undefined)	-53*	6%[57.1 µM]	-1%	2%[57.1 µM]	0	0
O=[N+]([O-])c1ccc(/C=N/Nc2ccc3ccccc3c2)o1	2	?	2%	-17%	-15	?
CC#CCN1c2ccccc2[C@]23C[C@@H](C(=O)OC)N(S(=O)(=O)c4ccc(C(F)(F)F)cc4)C2=NC(C(=O)OC)=C(C(=O)OC)[C@H]13	-2	·	·	·	·	·
Cn1c(COc2ccc(Br)cc2)nnc1SC1CCc2ccccc2C1=O (centres undefined)	-57*	-10%	-2%	-9%	0	-3
Cc1nn(CC(=O)NCc2ccc(N(C)C)cc2)c(=O)c2c(C)n(-c3ccc(Cl)cc3)nc12	·	28%[57.1 µM]	·	2%[57.1 µM]	1	·
CCOC(=O)Cc1nnc(Nc2ccc(C)cc2)c2ccccc12	1	-12%	0%	-13%	-75*	6
CCCc1cc(=O)oc2c3c(ccc12)OCN(Cc1ccc(OC)cc1)C3	·	-35%	·	i	-2	33
COc1cccc([C@@H]2Oc3ccc(OC)cc3C(=O)[C@H]2OC(=O)NCCc2ccc(OC)c(OC)c2)c1	2	·	·	·	·	·
Cc1ccc(CNC(=O)CCc2c(C)nc3nc(C)nn3c2C)cc1	·	8%	·	-4%	-4	·
O=C(Cc1cccc2ccccc12)NO	·	17%	·	5%	·	·
Cc1cc(C)cc(NC(=O)NCCCN2CCN(c3ccc(F)cc3)CC2)c1	·	·	·	·	0	·
O=C1c2cccc([N+](=O)[O-])c2C(=O)N1C1CCCCC1	-2	31%	8%	0%	3	-11
CN(Cc1ccon1)C(=O)CC1C(=O)NCCN1Cc1cccc(F)c1F (centres undefined)	·	?	2%	1%	6	-1
Cc1nc([N+](=O)[O-])c(Br)n1CC(=O)c1ccc(Br)cc1	-1	11µM*	-1%	4%	20	-3
O=C1Nc2ccc(S(=O)(=O)NCCC3=CCCCC3)c3cccc1c23	-34*	-7%	-1%	19%	-1	-5
COc1cccc(CN2c3ccc(Br)cc3C(=O)CS2(=O)=O)c1	·	2.2µM*	·	-2%	-4	23
Cc1ccc(NC(=O)c2cc(N3C(=O)C=CC3=O)ccc2N2CCOCC2)cc1	5	0.89µM*	1%	5%[57.1 µM]	1	-12
Cc1csc[n+]1CC(=O)c1ccc(I)cc1	·	-11%	·	2%	·	·
CCOc1ccc(/C=C/c2nc3ccccc3n2S(=O)(=O)c2cccc(Cl)c2)cc1	·	22%	·	-2%	-70*	·
COc1ccc(CNC(=O)c2cnc(N3CCCC3)nc2C)cc1	·	8%[57.1 µM]	·	2%[57.1 µM]	0	·
COc1cc(-c2nnn(CC(=O)NC3CCS(=O)(=O)C3)n2)ccc1OCc1ccccc1 (centres undefined)	1	14%	0%	11%[57.1 µM]	-60*	10
CC(Nc1ccc(F)cc1)=[N+](C)CCNS(=O)(=O)c1ccc(Cl)cc1	·	79µM*	1%	-5%	-5	23
Nc1ncnc(Nc2ccc(S(N)(=O)=O)cc2)n1	-3	-1%[2.29 µM]	-2%	0%[57.1 µM]	-65*	3

From PubChem
